Data on one sequence can be found in article PMC7862700, “An all-to-all approach to the identification of sequence-specific readers for epigenetic DNA modifications on cytosine”.

What all share (experiment): DAPPL (digital affinity profiling via proximity ligation, sequencing); 10 mM Tris-HCl pH 7.5, 50 mM NaCl, 1 mM DTT, 4% glycerol, room temperature, 30 min; GST-TFs on glutathione beads, 16-mer random dsDNA library, 0.1% formaldehyde crosslink after washing; high values mean tight binding
The target in one assay is T1, FLI1 (Homo sapiens, UniProt Q01543 1-452).
T1 sequence: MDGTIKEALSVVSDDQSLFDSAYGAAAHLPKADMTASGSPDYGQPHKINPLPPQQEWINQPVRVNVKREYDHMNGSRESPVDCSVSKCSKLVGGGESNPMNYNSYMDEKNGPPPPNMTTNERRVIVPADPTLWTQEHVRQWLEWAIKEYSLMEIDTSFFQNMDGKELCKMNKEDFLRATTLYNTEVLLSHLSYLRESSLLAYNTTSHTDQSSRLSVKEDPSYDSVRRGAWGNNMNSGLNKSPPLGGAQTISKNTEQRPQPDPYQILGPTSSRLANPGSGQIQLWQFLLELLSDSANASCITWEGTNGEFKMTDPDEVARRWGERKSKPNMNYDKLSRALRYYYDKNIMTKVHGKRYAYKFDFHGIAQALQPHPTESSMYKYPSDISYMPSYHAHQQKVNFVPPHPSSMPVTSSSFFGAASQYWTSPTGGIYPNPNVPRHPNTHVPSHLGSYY
Conditions: protein: recombinant; tags: N-terminal GST; dsDNA, one strand shown. The method in brief:
(§1)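 The binding signal reported is, for every hexamer, its read frequency for a factor over its read frequency for the tag-only sample. Reads came from pools of yeast-expressed, GST-fused human transcription factors on glutathione beads, barcoded with DNA and mixed with that sample, which were incubated with 200 nmole of a random double-stranded 16-mer DNA library in Tris/NaCl/DTT/glycerol buffer at room temperature for 30 min. After washing, the pools were crosslinked with 0.1% formaldehyde, proximity-ligated with BsaI/T4 ligase for 1 h at 37 °C, PCR-amplified and sequenced on an Illumina NextSeq500.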

The target in another assay is T2, ELK1 (Homo sapiens, UniProt P19419 1-428).
T2 sequence: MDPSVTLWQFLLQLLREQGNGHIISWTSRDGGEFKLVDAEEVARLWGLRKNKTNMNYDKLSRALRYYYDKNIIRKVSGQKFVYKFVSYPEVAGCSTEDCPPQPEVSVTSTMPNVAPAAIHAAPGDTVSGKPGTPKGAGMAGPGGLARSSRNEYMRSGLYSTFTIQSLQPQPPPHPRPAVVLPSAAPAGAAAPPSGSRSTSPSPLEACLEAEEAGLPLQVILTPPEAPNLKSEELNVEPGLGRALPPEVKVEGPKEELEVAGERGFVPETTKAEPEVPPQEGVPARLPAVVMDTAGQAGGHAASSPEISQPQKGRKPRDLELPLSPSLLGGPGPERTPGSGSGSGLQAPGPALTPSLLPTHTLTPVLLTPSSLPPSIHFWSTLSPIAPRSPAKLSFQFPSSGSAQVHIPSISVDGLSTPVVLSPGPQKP
The conditions noted are these: protein: recombinant; tags: N-terminal GST; dsDNA, one strand shown. The method in brief:
as §1

A further assay addresses T3, GABPA (Homo sapiens, UniProt Q06546 1-454).
T3 sequence: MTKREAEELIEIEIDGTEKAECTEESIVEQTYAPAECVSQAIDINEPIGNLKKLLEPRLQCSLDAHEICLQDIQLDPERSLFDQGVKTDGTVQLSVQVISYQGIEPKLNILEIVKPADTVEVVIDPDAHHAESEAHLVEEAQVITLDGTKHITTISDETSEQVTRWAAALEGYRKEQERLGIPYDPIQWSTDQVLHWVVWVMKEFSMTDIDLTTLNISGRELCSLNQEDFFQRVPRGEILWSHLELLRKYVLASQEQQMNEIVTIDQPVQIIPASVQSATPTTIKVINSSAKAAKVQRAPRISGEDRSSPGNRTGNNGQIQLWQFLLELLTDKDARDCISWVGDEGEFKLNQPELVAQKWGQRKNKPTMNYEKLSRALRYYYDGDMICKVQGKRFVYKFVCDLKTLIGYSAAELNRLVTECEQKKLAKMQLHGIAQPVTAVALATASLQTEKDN
Conditions: protein: recombinant; tags: N-terminal GST; dsDNA, one strand shown. The method in brief:
as §1

The next assay has as its target T4, ERG (Homo sapiens, UniProt P11308 1-479).
T4 sequence: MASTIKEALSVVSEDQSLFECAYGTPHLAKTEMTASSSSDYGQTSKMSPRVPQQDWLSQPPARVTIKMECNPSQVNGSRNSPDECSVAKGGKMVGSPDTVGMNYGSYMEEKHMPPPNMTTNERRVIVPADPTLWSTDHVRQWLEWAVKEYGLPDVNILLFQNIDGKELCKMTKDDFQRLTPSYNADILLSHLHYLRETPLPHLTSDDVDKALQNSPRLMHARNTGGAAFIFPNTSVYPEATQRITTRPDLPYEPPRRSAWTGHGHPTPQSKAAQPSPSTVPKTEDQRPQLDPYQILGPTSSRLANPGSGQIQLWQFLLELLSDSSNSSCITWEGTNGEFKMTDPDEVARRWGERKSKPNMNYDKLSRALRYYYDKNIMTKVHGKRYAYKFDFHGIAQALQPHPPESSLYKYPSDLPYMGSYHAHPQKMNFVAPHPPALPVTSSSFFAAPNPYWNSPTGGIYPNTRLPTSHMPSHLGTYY
Conditions: protein: recombinant; tags: N-terminal GST; dsDNA, one strand shown. Put shortly:
as §1

The next assay deals with ELF1 (Homo sapiens, UniProt P32519 1-619). The conditions noted are these: protein: recombinant; tags: N-terminal GST; dsDNA, one strand shown. Put shortly:
as §1

Another assay deals with T5, EHF (Homo sapiens, UniProt Q9NZC4 1-300).
T5 sequence: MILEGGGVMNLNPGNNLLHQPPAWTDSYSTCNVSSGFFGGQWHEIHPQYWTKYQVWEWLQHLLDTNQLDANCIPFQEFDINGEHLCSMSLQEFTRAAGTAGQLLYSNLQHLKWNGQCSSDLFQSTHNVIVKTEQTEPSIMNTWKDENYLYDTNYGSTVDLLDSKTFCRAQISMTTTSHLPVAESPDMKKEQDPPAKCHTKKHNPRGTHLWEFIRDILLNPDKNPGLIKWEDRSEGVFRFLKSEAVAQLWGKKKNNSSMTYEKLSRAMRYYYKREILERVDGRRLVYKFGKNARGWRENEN
Conditions: protein: recombinant; tags: N-terminal GST; dsDNA, one strand shown. The method in brief:
as §1

The target of another assay is SPI1 (Homo sapiens, UniProt P17947 1-270). Conditions: protein: recombinant; tags: N-terminal GST; dsDNA, one strand shown. Put shortly:
as §1

A further assay has as its target SPIB (Homo sapiens, UniProt Q01892 1-262). Conditions: protein: recombinant; tags: N-terminal GST; dsDNA, one strand shown. The method in brief: as §1
A further assay addresses T6, ELK3 (Homo sapiens, UniProt P41970 1-407).
T6 sequence: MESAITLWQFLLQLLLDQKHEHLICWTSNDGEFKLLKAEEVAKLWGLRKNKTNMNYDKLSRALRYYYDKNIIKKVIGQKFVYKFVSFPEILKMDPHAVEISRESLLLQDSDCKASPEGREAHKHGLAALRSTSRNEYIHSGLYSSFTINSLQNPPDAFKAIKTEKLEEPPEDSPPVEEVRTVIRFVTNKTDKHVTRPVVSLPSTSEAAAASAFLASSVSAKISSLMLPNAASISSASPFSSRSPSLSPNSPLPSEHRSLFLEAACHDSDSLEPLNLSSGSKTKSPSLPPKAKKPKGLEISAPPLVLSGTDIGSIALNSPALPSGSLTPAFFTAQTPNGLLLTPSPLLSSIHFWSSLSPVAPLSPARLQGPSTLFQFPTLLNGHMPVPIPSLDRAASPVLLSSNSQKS
Conditions: protein: recombinant; tags: N-terminal GST; dsDNA, one strand shown. Put shortly: as §1

In another assay the target is T7, FEV (Homo sapiens, UniProt Q99581 1-238).
T7 sequence: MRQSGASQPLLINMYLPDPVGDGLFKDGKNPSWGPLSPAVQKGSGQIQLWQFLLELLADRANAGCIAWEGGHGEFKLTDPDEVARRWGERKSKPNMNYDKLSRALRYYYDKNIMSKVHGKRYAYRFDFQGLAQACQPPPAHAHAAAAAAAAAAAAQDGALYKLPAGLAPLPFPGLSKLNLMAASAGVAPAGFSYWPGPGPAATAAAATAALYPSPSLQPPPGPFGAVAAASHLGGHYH
Conditions: protein: recombinant; tags: N-terminal GST; dsDNA, one strand shown. Put shortly:
as §1

A further assay concerns the target ETV5 (Homo sapiens, UniProt P41161 1-510). The conditions noted are these: protein: recombinant; tags: N-terminal GST; dsDNA, one strand shown. The method in brief: as §1
For another assay, the target named is HSF1 (Homo sapiens, UniProt Q00613 1-529). The conditions noted are these: protein: recombinant; tags: N-terminal GST; chain copies: 3; dsDNA, one strand shown. Put shortly:
as §1

The target of the next assay is T8, SPIC (Homo sapiens, UniProt Q8N5J4 1-248).
T8 sequence: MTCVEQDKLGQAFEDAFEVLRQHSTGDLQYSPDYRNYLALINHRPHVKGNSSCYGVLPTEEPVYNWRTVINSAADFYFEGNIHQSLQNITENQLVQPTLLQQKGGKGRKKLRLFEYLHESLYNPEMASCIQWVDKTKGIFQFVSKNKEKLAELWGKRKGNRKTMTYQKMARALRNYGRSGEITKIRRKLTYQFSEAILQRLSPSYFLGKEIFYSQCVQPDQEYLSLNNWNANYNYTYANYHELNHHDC
Conditions: protein: recombinant; tags: N-terminal GST; dsDNA, one strand shown. The method in brief: as §1

The target of a further assay is ELF4 (Homo sapiens, UniProt Q99607 1-663). Conditions: protein: recombinant; tags: N-terminal GST; dsDNA, one strand shown. The method in brief:
as §1

For another assay, the target named is T9, ELK4 (Homo sapiens, UniProt P28324-2 1-405).
T9 sequence: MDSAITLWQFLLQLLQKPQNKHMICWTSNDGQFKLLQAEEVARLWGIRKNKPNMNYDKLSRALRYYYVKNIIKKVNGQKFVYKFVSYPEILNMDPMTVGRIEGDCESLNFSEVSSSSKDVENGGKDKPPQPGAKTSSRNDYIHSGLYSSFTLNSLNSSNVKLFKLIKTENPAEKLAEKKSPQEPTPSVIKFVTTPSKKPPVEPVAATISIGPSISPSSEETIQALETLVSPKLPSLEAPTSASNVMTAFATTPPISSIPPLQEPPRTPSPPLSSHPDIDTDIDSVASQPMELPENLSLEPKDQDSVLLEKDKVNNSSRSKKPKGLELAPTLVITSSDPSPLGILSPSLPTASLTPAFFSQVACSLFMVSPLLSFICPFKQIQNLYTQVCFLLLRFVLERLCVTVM
Conditions: protein: recombinant; tags: N-terminal GST; dsDNA, one strand shown. The method in brief: as §1

The next assay has as its target T10, ELF3 (Homo sapiens, UniProt P78545 1-371).
T10 sequence: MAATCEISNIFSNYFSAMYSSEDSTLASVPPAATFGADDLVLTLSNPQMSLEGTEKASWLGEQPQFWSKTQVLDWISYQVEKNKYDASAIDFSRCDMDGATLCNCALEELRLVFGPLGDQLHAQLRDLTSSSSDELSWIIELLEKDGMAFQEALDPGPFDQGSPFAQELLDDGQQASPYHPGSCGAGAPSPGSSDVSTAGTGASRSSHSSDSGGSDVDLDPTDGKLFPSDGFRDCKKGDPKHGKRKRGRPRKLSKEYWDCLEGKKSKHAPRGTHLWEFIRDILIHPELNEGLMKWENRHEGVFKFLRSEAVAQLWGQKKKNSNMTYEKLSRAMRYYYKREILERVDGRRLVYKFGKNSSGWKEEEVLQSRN
The conditions noted are these: protein: recombinant; tags: N-terminal GST; dsDNA, one strand shown. Put shortly: as §1

The target in the next assay is CRX (Homo sapiens, UniProt O43186 1-299). The conditions noted are these: protein: recombinant; tags: N-terminal GST; dsDNA, one strand shown. The method in brief: as §1
CRX, sequence (O43186 whole entry): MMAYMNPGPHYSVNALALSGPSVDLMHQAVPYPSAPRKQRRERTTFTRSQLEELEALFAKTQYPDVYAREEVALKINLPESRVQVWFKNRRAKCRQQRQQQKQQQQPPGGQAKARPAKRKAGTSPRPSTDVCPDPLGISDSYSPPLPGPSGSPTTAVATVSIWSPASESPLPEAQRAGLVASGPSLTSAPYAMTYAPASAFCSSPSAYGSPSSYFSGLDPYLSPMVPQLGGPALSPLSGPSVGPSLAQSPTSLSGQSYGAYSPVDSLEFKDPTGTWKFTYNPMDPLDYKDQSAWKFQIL
Another assay concerns the target ETV1 (Homo sapiens, UniProt P50549 1-477). Conditions: protein: recombinant; tags: N-terminal GST; dsDNA, one strand shown. Put shortly:
as §1

SPIB, sequence (Q01892 whole entry): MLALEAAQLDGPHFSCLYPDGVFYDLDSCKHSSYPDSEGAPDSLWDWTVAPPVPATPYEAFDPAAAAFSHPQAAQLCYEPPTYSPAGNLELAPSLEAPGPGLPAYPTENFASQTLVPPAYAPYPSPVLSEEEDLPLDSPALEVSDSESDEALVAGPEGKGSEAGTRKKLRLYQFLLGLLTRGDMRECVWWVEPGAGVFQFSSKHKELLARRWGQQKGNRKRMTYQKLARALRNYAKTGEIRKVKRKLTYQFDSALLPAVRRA
ETV5, sequence (P41161 whole entry): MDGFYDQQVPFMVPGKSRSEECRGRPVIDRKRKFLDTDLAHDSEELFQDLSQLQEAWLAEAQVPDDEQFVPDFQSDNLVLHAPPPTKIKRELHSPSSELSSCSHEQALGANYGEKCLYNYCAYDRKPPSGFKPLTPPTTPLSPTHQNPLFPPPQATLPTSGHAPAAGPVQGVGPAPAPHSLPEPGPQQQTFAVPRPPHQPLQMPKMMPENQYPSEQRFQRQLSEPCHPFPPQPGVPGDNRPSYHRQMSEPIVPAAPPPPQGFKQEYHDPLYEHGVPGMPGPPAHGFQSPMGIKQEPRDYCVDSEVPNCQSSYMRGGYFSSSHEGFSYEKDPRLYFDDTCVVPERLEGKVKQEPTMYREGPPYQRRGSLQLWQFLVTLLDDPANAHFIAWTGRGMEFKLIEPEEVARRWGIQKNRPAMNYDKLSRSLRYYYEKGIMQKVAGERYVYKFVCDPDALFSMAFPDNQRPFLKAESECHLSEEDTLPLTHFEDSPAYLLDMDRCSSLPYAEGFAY
ETV1, sequence (P50549 whole entry): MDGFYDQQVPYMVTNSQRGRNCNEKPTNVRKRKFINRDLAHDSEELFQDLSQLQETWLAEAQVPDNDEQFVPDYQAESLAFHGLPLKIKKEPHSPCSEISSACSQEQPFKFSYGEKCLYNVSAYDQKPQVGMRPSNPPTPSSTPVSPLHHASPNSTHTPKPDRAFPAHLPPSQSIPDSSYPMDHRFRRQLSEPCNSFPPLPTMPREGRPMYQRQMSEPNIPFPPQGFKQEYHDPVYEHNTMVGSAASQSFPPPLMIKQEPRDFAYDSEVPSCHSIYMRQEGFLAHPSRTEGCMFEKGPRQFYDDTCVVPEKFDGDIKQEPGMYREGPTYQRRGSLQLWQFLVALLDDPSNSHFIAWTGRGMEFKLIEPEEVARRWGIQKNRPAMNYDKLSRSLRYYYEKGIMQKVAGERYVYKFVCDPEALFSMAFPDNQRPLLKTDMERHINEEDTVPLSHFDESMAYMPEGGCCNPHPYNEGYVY
ELF4, sequence (Q99607 whole entry): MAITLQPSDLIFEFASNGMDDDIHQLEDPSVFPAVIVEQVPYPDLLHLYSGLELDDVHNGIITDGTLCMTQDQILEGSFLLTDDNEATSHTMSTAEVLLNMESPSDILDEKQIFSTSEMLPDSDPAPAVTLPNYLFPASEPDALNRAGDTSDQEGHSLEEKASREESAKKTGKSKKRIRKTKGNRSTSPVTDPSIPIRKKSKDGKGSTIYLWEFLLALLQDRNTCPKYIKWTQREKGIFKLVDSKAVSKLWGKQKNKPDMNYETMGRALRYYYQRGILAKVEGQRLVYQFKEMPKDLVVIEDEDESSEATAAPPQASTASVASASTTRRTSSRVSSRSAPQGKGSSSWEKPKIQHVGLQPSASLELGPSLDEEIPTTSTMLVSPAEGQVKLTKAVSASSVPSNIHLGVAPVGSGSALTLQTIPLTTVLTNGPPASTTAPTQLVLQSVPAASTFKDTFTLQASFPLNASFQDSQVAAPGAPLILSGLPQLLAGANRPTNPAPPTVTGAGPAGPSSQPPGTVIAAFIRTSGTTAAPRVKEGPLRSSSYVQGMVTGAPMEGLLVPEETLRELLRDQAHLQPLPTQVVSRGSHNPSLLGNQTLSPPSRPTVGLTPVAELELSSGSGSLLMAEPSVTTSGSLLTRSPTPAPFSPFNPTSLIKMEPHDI
ELF1, sequence (P32519 whole entry): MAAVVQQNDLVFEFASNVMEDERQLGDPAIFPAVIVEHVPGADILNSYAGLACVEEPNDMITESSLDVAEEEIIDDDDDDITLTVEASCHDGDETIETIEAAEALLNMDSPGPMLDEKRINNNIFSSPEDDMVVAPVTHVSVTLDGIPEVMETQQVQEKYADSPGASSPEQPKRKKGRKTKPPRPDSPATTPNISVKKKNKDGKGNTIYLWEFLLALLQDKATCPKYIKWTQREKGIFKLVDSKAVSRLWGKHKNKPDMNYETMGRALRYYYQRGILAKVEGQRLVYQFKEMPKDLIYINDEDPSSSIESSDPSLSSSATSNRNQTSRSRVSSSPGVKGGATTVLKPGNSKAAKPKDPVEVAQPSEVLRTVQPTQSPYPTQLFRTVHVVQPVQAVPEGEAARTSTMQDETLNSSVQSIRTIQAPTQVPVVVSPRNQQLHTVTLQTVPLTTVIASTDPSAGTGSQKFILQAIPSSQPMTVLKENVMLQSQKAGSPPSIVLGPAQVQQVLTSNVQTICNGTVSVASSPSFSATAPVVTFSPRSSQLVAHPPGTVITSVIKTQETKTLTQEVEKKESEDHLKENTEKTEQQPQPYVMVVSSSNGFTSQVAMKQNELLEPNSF
HSF1, sequence (Q00613 whole entry): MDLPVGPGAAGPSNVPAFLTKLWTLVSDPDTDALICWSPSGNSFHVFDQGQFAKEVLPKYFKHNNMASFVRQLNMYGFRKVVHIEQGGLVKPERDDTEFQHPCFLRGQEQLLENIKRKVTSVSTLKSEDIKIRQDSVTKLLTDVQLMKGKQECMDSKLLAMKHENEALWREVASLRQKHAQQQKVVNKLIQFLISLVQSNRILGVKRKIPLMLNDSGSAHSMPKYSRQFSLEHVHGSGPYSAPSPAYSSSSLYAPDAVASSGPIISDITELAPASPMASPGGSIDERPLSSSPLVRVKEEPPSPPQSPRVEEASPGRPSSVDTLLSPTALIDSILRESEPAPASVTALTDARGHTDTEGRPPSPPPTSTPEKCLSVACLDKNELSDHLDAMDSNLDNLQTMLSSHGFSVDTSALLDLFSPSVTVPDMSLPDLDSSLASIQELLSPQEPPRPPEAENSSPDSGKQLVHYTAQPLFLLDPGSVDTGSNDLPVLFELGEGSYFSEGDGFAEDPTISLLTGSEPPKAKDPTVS

Take GTTTAT: the binding signal with FLI1 was 1.09 fold enrichment (6-mer frequency, TF over GST control); with ELK1 it was 1.02 fold enrichment (6-mer frequency, TF over GST control); with GABPA, 1.08 fold enrichment (6-mer frequency, TF over GST control); with ERG, 1.05 fold enrichment (6-mer frequency, TF over GST control); with ELF1 it was 1.06 fold enrichment (6-mer frequency, TF over GST control); in the assay with EHF, 1.06 fold enrichment (6-mer frequency, TF over GST control). In addition, the binding signal in the assay with SPI1 is 1.07 fold enrichment (6-mer frequency, TF over GST control); with SPIB it was 1.1 fold enrichment (6-mer frequency, TF over GST control); with ELK3, 1.12 fold enrichment (6-mer frequency, TF over GST control); with FEV, 1.02 fold enrichment (6-mer frequency, TF over GST control); in the assay with ETV5, 1.07 fold enrichment (6-mer frequency, TF over GST control); with HSF1 it was 1.14 fold enrichment (6-mer frequency, TF over GST control). Also, the binding signal in the assay with SPIC is 1.12 fold enrichment (6-mer frequency, TF over GST control); with ELF4 it was 1.07 fold enrichment (6-mer frequency, TF over GST control); with ELK4 it was 1.05 fold enrichment (6-mer frequency, TF over GST control); in the assay with ELF3, 1.27 fold enrichment (6-mer frequency, TF over GST control); with CRX it was 1.33 fold enrichment (6-mer frequency, TF over GST control); with ETV1 it was 1.03 fold enrichment (6-mer frequency, TF over GST control).
